A number with no mark means an inactive call. Results filed as inconclusive are left out. Activity calls are given as the source filed them. Unless noted, calls follow the shape of the dose curve; as a rule, active = well fitted curve in the direction sought with a large enough effect in the repeat runs; inconclusive = weak or mixed curves; inactive = no such curve, though single readings can be large; an effect the other way counts as inactive or inconclusive.

Assay [1] is described as follows: qHTS assay for small molecules that induce genotoxicity in human embryonic kidney cells expressing luciferase-tagged ATAD5 (AID 651632). Also: nearly all actives have a fitted effect of over 15% in size. A digest of the protocol:
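Reporter cells (HEK293T) express luciferase-tagged ATAD5, a protein that accumulates after DNA damage. Treat 16 hr at 37C/5% CO2, add Amplite, wait 30 min at RT, and read luminescence.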
Background: In qHTS, concentration-response curves come from the screen itself.

Assay [2] is described as follows: qHTS assay for small molecule agonists of the p53 signaling pathway - cell viability (AID 651633; calls by dose curve;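 also: p53RE-bla HCT reporter cells with a stable beta-lactamase p53 reporter; series mostly up to about 83 µM; nearly all actives have a fitted effect of over 30% in size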). A digest of the protocol:
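p53RE-bla cells, seeded at 4,000 per well and rested 5 h at 37 C/5% CO2, received compounds in DMSO for 16 h at 37 C. CellTiter-Glo was then added, and luminescence was read after 30 min at room temperature to gauge cytotoxicity.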

Assay [3] in a line: qHTS assay for small molecule disruptors of the mitochondrial membrane potential - cell viability (AID 720634; calls by dose curve;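 also: human HepG2 liver cancer cells; series mostly up to about 83 µM; nearly all actives have a fitted effect of over 20% in size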). A digest of the protocol:
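Measuring cytotoxicity alongside mitochondrial potential, the screen quantified ATP by luminescence in HepG2 cells after 1 hr compound incubation and a 30 min room-temperature CellTiter-Glo step.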

The nature of assay [4]: qHTS assay to test for compound auto fluorescence at 535 nm (green) in HepG2 cells (AID 720675).
Assay [5] is described as follows: qHTS assay to test for compound auto fluorescence at 590 nm (red) in HEK293 cells (AID 720679). A digest of the protocol: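 Using HEK293 cells at 2,000 per well, the screen added 23 nL of each compound after cell attachment and incubated overnight (37C, 5% CO2). The plate reader then captured red-label fluorescence, Ex/Em 540/590nm.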
The nature of assay [6]: qHTS assay to test for compound auto fluorescence at 460 nm (blue) in HEK293 cell free culture (AID 720681). Put shortly: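 Test compounds were pinned into cell-free culture medium (DMEM with 10% FBS) and fluorescence was read directly at Ex/Em 405/460 nm. Signals were expressed as fluorescence equivalents of triamterene, with DMSO vehicle as control.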
Assay [7] can be described thus: qHTS assay to test for compound auto fluorescence at 535 nm (green) in HEK293 cell free culture (AID 720682). Put shortly: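 Fluorescein serves as the green reference fluorophore; each compound's intrinsic emission at 535 nm (excitation 485 nm) is reported as an equivalent amount of that dye, measured in serum-containing DMEM without cells.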
Assay [8] can be described thus: qHTS assay to test for compound auto fluorescence at 590 nm (red) in HepG2 cell free culture (AID 720684). Put shortly: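 Red fluorescence (540 nm excitation, 590 nm emission) was measured after compound transfer into cell-free MEM supplemented with 10% FBS. Values are equivalencies against Rose Bengal sodium.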
A short description of assay [9]: qHTS assay to test for compound auto fluorescence at 460 nm (blue) in HepG2 cell free culture (AID 720685). Put shortly:
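Compound (23 nL) or DMSO pinned into cell-free MEM with 10% FBS; blue fluorescence read at 405/460 nm excitation/emission, expressed as auto-fluorescence equivalency to triamterene.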

The nature of assay [10]: qHTS assay to test for compound auto fluorescence at 535 nm (green) in HepG2 cell free culture (AID 720686).
Assay [11] can be described thus: qHTS assay to test for compound auto fluorescence at 460 nm (blue) in HepG2 cells (AID 720687). Put shortly:
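Cells (2,000/well in MEM with 10% FBS) attached overnight at 37 C, then were exposed to compound or DMSO for 1 hr at 37 C, 5% CO2. Fluorescence read at Ex/Em 405/460 nm, expressed as triamterene-equivalent signal.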

A short description of assay [12]: qHTS assay to identify small molecule antagonists of the androgen receptor (AR) signaling pathway - cell viability counter screen (AID 743033; also: nearly all actives have a fitted effect of over 45% in size).
Assay [13] in a line: qHTS assay to identify small molecule antagonists of the androgen receptor (AR) signaling pathway using the MDA cell line - cell viability counter screen (AID 743041; also: nearly all actives have a fitted effect of over 45% in size). Put shortly:
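MDA-kb2 AR-luc human breast carcinoma cells (MMTV-luciferase, AR/GR responsive) were treated with compounds plus R1881 agonist for 16 h at 37 °C. Viability was read as CellTiter-Fluor fluorescence in the same wells as the reporter assay.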

Assay [14] is described as follows: qHTS assay to identify small molecule antagonists of the estrogen receptor alpha (ER-alpha) signaling pathway - cell viability counter screen (AID 743074; calls by dose curve;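 also: HEK293 cells carrying ER-alpha-UAS-bla reporter stimulated with 17beta-estradiol; nearly all actives have a fitted effect of over 45% in size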).
The nature of assay [15]: qHTS assay to identify small molecule antagonists of the estrogen receptor alpha (ER-alpha) signaling pathway using the BG1 cell line - cell viability counter screen (AID 743081).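 Also: compound given together with 17beta-estradiol as the ER stimulus; series mostly up to about 70 µM; nearly all actives have a fitted effect of over 45% in size.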
A further assay deals with Aromatase (Homo sapiens) (UniProt P11511). Kind of assay: qHTS assay to identify aromatase inhibitors (AID 743083). Also: series mostly up to about 70 µM; nearly all actives have a fitted effect of over 55% in size.
Chain of Aromatase (Homo sapiens) (P11511 whole entry, looked up): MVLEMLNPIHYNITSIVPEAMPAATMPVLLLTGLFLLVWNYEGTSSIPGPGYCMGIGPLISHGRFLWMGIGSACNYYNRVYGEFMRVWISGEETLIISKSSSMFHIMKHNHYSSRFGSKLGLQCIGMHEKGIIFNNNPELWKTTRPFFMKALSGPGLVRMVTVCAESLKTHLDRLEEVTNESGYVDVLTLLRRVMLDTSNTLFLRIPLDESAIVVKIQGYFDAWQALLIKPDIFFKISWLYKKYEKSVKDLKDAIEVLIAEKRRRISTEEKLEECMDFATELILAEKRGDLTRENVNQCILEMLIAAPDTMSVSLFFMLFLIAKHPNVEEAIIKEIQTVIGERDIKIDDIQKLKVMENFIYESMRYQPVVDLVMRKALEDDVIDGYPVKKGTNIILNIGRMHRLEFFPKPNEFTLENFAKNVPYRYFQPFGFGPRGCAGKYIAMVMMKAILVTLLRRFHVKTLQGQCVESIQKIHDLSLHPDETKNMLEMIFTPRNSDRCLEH
A short description of assay [16]: qHTS assay to identify aromatase inhibitors - cell viability counter screen (AID 743084).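 Also: cells stimulated with testosterone during compound exposure; nearly all actives have a fitted effect of over 55% in size.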
Assay [17] addresses Aryl hydrocarbon receptor (Homo sapiens) (UniProt P35869). Kind of assay: qHTS assay to identify small molecule that activate the aryl hydrocarbon receptor (AhR) signaling pathway (AID 743085).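 Also: HG2L7.5c1 human HepG2 liver cells with stably integrated DRE-driven firefly reporter; series mostly up to about 70 µM; nearly all actives have a fitted effect of over 15% in size.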 A digest of the protocol: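 Cell line HG2L7.5c1 (human hepatoma, 20× DRE-luc). Plated, 5 h 37C, compound/DMSO added, 24 h 37C. CellTiter-Fluor 30 min 37C → fluorescence; then ONE-Glo 30 min RT → luminescence.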

A short description of assay [18]: qHTS assay to identify small molecule phospholipidosis (PLD) inducers (AID 1259344; active = well fitted curve in the direction sought with a large enough effect; an effect the other way counts as inactive or inconclusive). Put shortly:
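HepG2 cells on collagen I, attached 4 h at 37 C, were co-treated with compound and LipidTOX Red dye for 24 h at 37 C, then fixed with paraformaldehyde plus Hoechst 33342 and imaged by high-content microscopy for phospholipid accumulation.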

In assay [19] the target is Nuclear receptor subfamily 1 group I member 2 (Rattus norvegicus) (UniProt Q9R1A7). In words: Rat pregnane X receptor (rPXR) activation by small molecules, qHTS assay (AID 1346983). Also: nearly all actives have a fitted effect of over 20% in size. Also: potency is read from the fitted curve at half-maximal effect. The conditions noted are these: rPXR luciferase reporter cells, One-Glo luminescence, 24 h; max activation: hits give high values. A digest of the protocol:
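Cell-based rPXR luciferase reporter assay, 2,000 cells per well, rested 5hr at 37 C before compound addition in DMSO, then 24 hr at 37 C. One-Glo reagent was added and luminescence read after 30 min at room temperature.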
% is scaled to controls: 0 for no effect and ±100 for the full control effect.

Chain of Nuclear receptor subfamily 1 group I member 2 (Rattus norvegicus) (Q9R1A7 whole entry, looked up): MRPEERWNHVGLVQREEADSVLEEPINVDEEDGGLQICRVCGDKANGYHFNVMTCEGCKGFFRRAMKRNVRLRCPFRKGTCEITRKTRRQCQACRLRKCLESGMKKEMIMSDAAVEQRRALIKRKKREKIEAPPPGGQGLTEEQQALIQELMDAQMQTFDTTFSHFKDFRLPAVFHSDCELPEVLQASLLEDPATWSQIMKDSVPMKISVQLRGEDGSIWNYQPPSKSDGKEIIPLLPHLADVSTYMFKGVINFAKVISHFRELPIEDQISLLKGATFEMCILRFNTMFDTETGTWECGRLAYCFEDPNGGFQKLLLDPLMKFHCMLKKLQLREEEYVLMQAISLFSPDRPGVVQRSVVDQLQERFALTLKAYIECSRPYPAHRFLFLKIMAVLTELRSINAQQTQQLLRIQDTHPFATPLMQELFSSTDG
Chain of Aryl hydrocarbon receptor (Homo sapiens) (P35869 whole entry, looked up): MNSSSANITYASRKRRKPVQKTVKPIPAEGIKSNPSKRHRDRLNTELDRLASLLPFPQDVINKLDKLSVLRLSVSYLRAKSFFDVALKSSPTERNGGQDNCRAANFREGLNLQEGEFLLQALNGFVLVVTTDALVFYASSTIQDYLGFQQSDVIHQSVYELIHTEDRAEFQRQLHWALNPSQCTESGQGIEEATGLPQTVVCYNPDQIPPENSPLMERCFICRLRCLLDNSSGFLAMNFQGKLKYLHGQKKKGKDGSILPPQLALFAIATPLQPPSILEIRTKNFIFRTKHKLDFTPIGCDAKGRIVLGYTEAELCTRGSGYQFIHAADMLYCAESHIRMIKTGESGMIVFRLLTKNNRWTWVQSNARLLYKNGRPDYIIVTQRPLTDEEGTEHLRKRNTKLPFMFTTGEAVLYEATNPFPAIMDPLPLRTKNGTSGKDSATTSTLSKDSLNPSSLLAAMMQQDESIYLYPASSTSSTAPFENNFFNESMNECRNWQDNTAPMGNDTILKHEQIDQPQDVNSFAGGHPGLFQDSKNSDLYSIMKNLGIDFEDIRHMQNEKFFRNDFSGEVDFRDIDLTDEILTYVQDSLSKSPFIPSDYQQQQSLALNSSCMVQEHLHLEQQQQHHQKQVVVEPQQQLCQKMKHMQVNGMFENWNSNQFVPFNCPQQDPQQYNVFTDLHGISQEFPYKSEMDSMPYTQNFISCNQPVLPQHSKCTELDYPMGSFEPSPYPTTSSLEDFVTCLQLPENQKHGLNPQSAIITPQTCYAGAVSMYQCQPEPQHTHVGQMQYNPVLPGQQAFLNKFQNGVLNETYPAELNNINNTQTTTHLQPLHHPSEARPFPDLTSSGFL

Consider `O=C(CCl)c1ccc(Oc2ccc(C(=O)CCl)cc2)cc1`, for which the Potency result in assay [1], in [2], in assay [3], in assay [4], in [6] and in assay [7] was “inactive” in each case. Further, the Potency entry in assay [9], in assay [10], in [11], in assay [12], in [13] and in assay [14] was “inactive” throughout. Moreover, the Potency result (in assay [15]; with Aromatase (Homo sapiens); in [16]; in [17]; in [18]) was “inactive” each time. Also, the result in assay [5] and in assay [8] was inactive. Besides, the max activation in [19] was 7.38%.

Regarding `CCNC(C)Cc1cccc(C(F)(F)F)c1` (configuration not stated), the Potency entry in [1], in assay [2], in [3], in [4], in assay [6] and in [7] was “inactive” in each case. Further, the Potency result in assay [9], in assay [10], in [11], in assay [12], in assay [13] and in assay [14] was “inactive” in each case. For the same molecule, the Potency result (in assay [15]; with Aromatase (Homo sapiens); in [16]; in assay [17]; in assay [18]) was “inactive” each time. Besides, the molecule was classed as inactive in assay [5] and in assay [8]. Besides, in [19], the max activation is -1.05%.

On to `c1cc2c(c(NC3=NCCN3)c1)CCCC2`, for which the Potency result in assay [1], in assay [2], in assay [3], in [4], in [6] and in assay [7] was “inactive” in each case. Besides, the Potency entry in [9], in assay [10], in assay [11], in assay [12], in [13] and in assay [14] was “inactive” each time. Also, the Potency entry (in assay [15]; with Aromatase (Homo sapiens); in assay [16]; in assay [18]) was “inactive” each time. Further, the molecule was classed as inactive in [5] and in assay [8]. Also, in assay [19], the max activation is -5.45%.

With `C/C(=C\c1csc(C)n1)[C@@H]1C[C@@H]2O[C@]2(C)CCC[C@H](C)[C@H](O)[C@@H](C)C(=O)C(C)(C)[C@@H](O)CC(=O)O1`, the Potency entry in assay [1], in assay [2], in [3], in assay [4], in assay [6] and in assay [7] was “inactive” in each case. Also, the Potency result (in [9]; in [10]; in [11]; in assay [13]; in assay [15]; with Aromatase (Homo sapiens)) was “inactive” each time. Besides, the Potency entry in assay [16], in [17] and in assay [18] was “inactive” in each case. Moreover, the molecule was classed as inactive in [5] and in assay [8]. In addition, the Potency in assay [19] was 10 µM (active).

Take `C[N+]1(C)[C@@H]2CC[C@H]1CC(OC(=O)c1c[nH]c3ccccc13)C2` (some centres not stated): the Potency result in [1], in assay [2], in [3], in assay [4], in assay [6] and in assay [7] was “inactive” each time. Moreover, the Potency entry in assay [9], in [10], in [11], in assay [12], in assay [13] and in assay [14] was “inactive” in each case. Also, the Potency result (in assay [15]; with Aromatase (Homo sapiens); in assay [16]; in [17]; in [18]) was “inactive” throughout. For the same molecule, the molecule was called inactive in assay [5] and in assay [8]. Further, in [19], the max activation was -3.92%.

Consider `CC1(C)[C@H](C=C(Cl)Cl)[C@H]1C(=O)OCc1c(F)c(F)cc(F)c1F`, for which the Potency entry in [1], in assay [2], in assay [3], in [4], in assay [6] and in [7] was “inactive” each time. Further, the Potency result in assay [9], in assay [10], in assay [11], in [12], in assay [13] and in assay [14] was “inactive” throughout. The Potency entry (in assay [15]; with Aromatase (Homo sapiens); in [16]; in [17]; in assay [18]) was “inactive” each time. Besides, the outcome in [5] and in [8] was inactive. For the same molecule, in assay [19], the max activation was 4.71%.
